Pf growth 48h: P. falciparum growth inhibition at 48 hours (one generation); 310,000 compounds, 5.9% hits; Potency, µM (highest dose often 28.7 µM), actives largely listed as inhibitors; P. falciparum luciferase growth in erythrocytes, 48 h
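Parasite viability was followed by luminescence of a genomically integrated firefly luciferase. Cultures held 0.1% parasitemia at 2% hematocrit (final), incubated under 5% CO2 at 37 C.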
NS1 inh: influenza NS1 inhibition | Potency, µM (titrated, usually from 46.1 µM) | 270,000 compounds, 0.4% hits | AID 2326; calls by dose curve; note: actives are rising curves; nearly all actives have a fitted effect of over 50% in size
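A cell-based growth assay was used: compounds that relieve NS1-induced slow growth of budding yeast raise OD600. Assay medium was yeast nitrogen base with ammonium sulphate and -URA supplement, pH 6.0, with 2% galactose.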
Pf growth 96h: P. falciparum growth inhibition at 96 hour, primary screen for plastid delayed-death inhibitors. P. falciparum luciferase reporter growth, 96 h. Potency, µM (titrated, usually from 28.7 µM), usual class: inhibitors. 320,000 compounds, 6.9% hits. AID 504834
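Two parasite generations (96 h, 37 C, 5% CO2) of compound exposure in infected erythrocytes (0.05% parasitemia, 2% hematocrit). Luciferase-reporter P. falciparum; decreased luminescence indicates inhibited growth, aimed at apicoplast-acting delayed death.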
Sm TGR inh: S. mansoni TGR enzyme inhibition. purified TGR, DTNB reduction, TNB absorbance 405 nm. Potency, µM (top dose mostly 114 µM), usual class: inhibitors. 360,000 compounds, 3% hits. AID 485364; note: nearly all actives have a fitted effect of over 60% in size
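TGR 20 nM + NADPH 100 uM (dispensed conc.), cpd preinc 15 min RT; start with NADPH (500 uM addition) then DTNB (15 mM addition). Kinetic TNB absorbance, 405 nm filter. Four-parameter Hill fit across titration.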
Shiga inhibitor: Shiga toxin inhibition | Vero cells, Shiga toxin protein synthesis inhibition reporter | inhibition, % at 38.7 µM | 290,000 compounds, 9.2% hits; in the data active = inhibition mostly above about 28%, no sharp cut-off; inactive = mostly below about 43%
Cycloheximide cs: affects cycloheximide protein synthesis inhibition readout, counter-screen. cell reporter, cycloheximide protein synthesis inhibition counterscreen. AID 2314. 300,000 compounds, 12% hits. max response, %; in the data active = max response mostly above about 13%, no sharp cut-off; inactive = mostly below about 14%; note: read at 38.3 µM for the half of the compounds with a filed dose
Of the large screens only hits and unclear results are named; the others gave an inactive call. Only some compounds are listed: those with a hit (about 21% of all), similar ones and a draw of the others. Unless noted, calls come from the whole dose curve; as a rule, active = well fitted curve in the direction sought with a large enough effect; inconclusive = small, poorly fitted or top-dose-only effect, or another doubt; inactive = no such curve, though single readings can be large; an effect the other way counts as inactive or inconclusive.

CCOc1ccc(NC(=O)CN(C)C(=O)CSCc2ccc(C)cc2)cc1OCC	Pf growth 48h inconclusive, Pf growth 96h inconclusive (no result: NS1 inh, Shiga inhibitor, Cycloheximide cs)
O=C(N/N=C\c1ccc(Cl)cc1)c1sccc1-n1cccc1	Pf growth 96h inconclusive, Shiga inhibitor 70, Cycloheximide cs 33
CCOC(=O)c1cc2c(=O)n3ccccc3nc2n(C)c1=NC(=O)c1c(-c2ccccc2Cl)noc1C	none (no result: Pf growth 48h, NS1 inh, Pf growth 96h, Shiga inhibitor, Cycloheximide cs)
O=C(O)c1ccc2nc(-c3ccccc3)sc2c1	Pf growth 96h inconclusive
Cc1ccc(-c2c[nH]c(=S)n2-c2ccccc2F)cc1	none
CC1Cc2cc(/C(O)=C3/C(=O)C(=O)N(CC4CCCO4)C3c3ccco3)ccc2O1 (configuration not stated)	Shiga inhibitor 74, Cycloheximide cs 41 (no result: Pf growth 96h)
COC(=O)c1ccc(Cn2c(O)c(N=NC(N)=S)c3ccccc32)o1	Pf growth 96h inconclusive
CC(=O)Oc1ccc(/C=C/c2nc3ccccc3c(=O)o2)cc1	Pf growth 96h 11.7µM
O=C1C(=O)N(CCCN2CCOCC2)C(c2cccs2)/C1=C(/O)c1ccc2c(c1)OCO2 (configuration not stated)	Pf growth 96h inconclusive, Cycloheximide cs 29
O=C(c1cc(-c2cccc(O)c2)on1)N1CCOCC1	Shiga inhibitor 23, Cycloheximide cs 13
CN(c1ccccc1)c1nc(N)c([N+](=O)[O-])c(Nc2ccccc2F)n1	Pf growth 96h inconclusive, Cycloheximide cs 19
CCOC(=O)Cc1cnc(NC(=O)CSc2nc(C)cc(C)n2)s1	Pf growth 96h 10µM (no result: NS1 inh)
COc1ccc2oc(=O)c(/C(C)=N/NC(=O)c3ccncc3)cc2c1	none
CCOC(=O)c1c(C=O)c2sc(C)cc2n1C	Cycloheximide cs 22.1 (no result: NS1 inh)
CC(C)CCn1c(O)c(N=NC(=O)Cn2ccc(C(F)(F)F)n2)c2ccccc21	none
COc1cccc(CNC(=O)CNS(=O)(=O)c2ccc3nc(C)sc3c2)c1	none (no result: Pf growth 48h, NS1 inh, Pf growth 96h, Shiga inhibitor, Cycloheximide cs)
CC(=O)N1CCN(C(=O)CSc2cc(C)c(Br)cc2C)CC1	Shiga inhibitor 48, Cycloheximide cs 34
COc1ccccc1Cc1nc2ccccc2nc1SCC(=O)Nc1cccc(Cl)c1C	none (no result: Pf growth 48h, NS1 inh, Pf growth 96h, Shiga inhibitor, Cycloheximide cs)
c1csc(C2Nc3cccc4cccc(c34)N2)c1	Pf growth 48h inconclusive, Pf growth 96h inconclusive, Sm TGR inh 22.4µM
Nc1ccc(SCc2cccnc2)cc1	none
O=C(NCc1ccc(Cl)cc1)c1ccc(CNc2c(N3CCCC3)c(=O)c2=O)cc1	Pf growth 96h inconclusive
Cc1nn2c(NCCCN(C)C)c3c(nc2c1-c1ccccc1)CCCC3	Pf growth 48h 14.7µM, Pf growth 96h 8.28µM
OCC1(CCOc2ccccc2)CCN(Cc2ccc(OC(F)F)cc2)CC1	Pf growth 96h 10µM
O=C(NNC(=O)c1cnccn1)c1ccc(Cl)c(Cl)c1	Pf growth 48h inconclusive, Pf growth 96h 3.7µM
CC1=C(c2ccc(C(C)C)cc2)S(=O)(=O)N=C1N1CCC(C(=O)Nc2ccc(C)cc2)CC1	none (no result: Pf growth 48h, NS1 inh, Pf growth 96h, Shiga inhibitor, Cycloheximide cs)
COc1ccc(N2CC(C(=O)N[C@@H](C)C(=O)NC3CCCCC3)CC2=O)cc1 (some centres not stated)	none
O=C(CSc1nc(-c2ccncc2)nn1CC(=O)N1CCCCC1)NC1CCCC1	Sm TGR inh 40µM
Cc1cccc(N(Cc2ccccc2)C(=O)CCl)c1	Pf growth 48h inconclusive, Pf growth 96h inconclusive, Sm TGR inh 14µM (no result: NS1 inh)
CCCc1nc(SCC(=O)N2CCOCC2)c2c(C)c(C)sc2n1	none
O=C(C[n+]1cccc(CNC(=O)c2ccc(OC(F)F)cc2)c1)Nc1ccccc1Cl	Pf growth 48h 13µM, Pf growth 96h inconclusive
Cc1cccn2cc(CNc3ccccc3)nc12	Shiga inhibitor 68, Cycloheximide cs 51
Clc1ccc(-c2nc3sccn3c2/C=N/OCc2ccc(Cl)c(Cl)c2)cc1	none (no result: Pf growth 48h, NS1 inh, Pf growth 96h, Sm TGR inh)
COc1ccc(OC(=O)c2cnc3n(c2=O)CCS3)cc1	Cycloheximide cs 15
CCN(CC)C(=O)n1cnc(-c2ccccc2)c1-c1ccccc1	none
O=[N+]([O-])c1cccc(-c2cc(-c3cc(Br)ccc3O)[nH]n2)c1	Pf growth 48h 4.7µM, Pf growth 96h 8.3µM, Shiga inhibitor 86, Cycloheximide cs 24
COC(=O)CCCN=C1SCCN1Cc1ccccc1	none
CSc1cccc(NS(=O)(=O)c2cn(C)cn2)c1	none
CC(=O)n1c(-c2ccccc2)c(CO)c2ccccc21	Pf growth 96h inconclusive
